In the supplement of paper PMC3334620:
In all, about 33,000 sequences were measured (“E-score (-0.5 to 0.5)”: median about -0.012, highest 2% from about 0.29 on). This is one part of a sample in which the highest values are shown more often than they occur.

Molecular target: T1, Ybr033w (UniProt P38073)
T1 sequence: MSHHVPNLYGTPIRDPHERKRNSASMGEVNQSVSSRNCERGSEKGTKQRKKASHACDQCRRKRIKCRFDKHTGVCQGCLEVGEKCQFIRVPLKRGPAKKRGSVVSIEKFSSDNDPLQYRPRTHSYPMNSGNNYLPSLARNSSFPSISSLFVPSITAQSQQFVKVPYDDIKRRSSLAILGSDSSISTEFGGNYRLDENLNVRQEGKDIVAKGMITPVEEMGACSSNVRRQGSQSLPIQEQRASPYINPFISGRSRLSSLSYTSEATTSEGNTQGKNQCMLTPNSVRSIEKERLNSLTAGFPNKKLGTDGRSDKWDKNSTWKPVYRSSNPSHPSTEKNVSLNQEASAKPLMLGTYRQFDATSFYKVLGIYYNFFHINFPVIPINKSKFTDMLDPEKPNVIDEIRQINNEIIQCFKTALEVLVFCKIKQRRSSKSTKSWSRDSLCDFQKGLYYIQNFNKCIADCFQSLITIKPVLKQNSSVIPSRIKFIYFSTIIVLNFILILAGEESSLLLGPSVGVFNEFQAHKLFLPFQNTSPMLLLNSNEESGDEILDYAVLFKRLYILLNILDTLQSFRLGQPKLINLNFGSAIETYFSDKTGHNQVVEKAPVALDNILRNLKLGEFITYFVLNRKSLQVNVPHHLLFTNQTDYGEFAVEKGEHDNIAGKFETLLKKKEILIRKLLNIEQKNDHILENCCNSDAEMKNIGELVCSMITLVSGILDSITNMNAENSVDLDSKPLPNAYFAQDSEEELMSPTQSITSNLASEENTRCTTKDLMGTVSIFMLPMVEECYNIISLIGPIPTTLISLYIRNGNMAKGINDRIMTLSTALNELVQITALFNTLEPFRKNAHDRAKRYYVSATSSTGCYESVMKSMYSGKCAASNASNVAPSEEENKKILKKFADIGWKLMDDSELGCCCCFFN
Experiment: PBM E-score (8-mer binding enrichment) (E-score (-0.5 to 0.5)); higher = stronger / more preferred TF binding
Settings: protein concentration: 200 nM; construct: GST-full length
Outline: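 For each ungapped eight-base word taken together with its reverse complement, the Universal PBM Analysis Suite assigned an E-score. Binding data came from GST-tagged yeast transcription factors, applied at about 100-200 nM, on universal all-10-mer Agilent arrays made double-stranded by primer extension. Fluorescent anti-GST marked bound protein, and scans were normalised with masliner.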

In order of rising “PBM E-score” value:
1. CCCGGGAC  -0.322
2. GTCCAGAC  -0.308
3. CCGGGTCG  -0.279
4. AGAGGAGG  -0.26
5. CAGGGTGG  -0.234
6. GAAGGCCC  -0.223
7. CGTCCCTC  -0.217
8. AGCCCAGC  -0.2
9. ACCGGTCA  -0.2
10. CCGCGAGC  -0.194
11. TCTCCAGA  -0.189
12. ACGAAGAC  -0.177
13. ACAGCCCG  -0.175
14. CGCCCAGA  -0.174
15. CGAGACCC  -0.167
16. ACGGAATG  -0.153
17. CTCTAGGC  -0.153
18. CGGACACA  -0.152
19. AAGGGCAG  -0.151
20. CCTATTCG  -0.149
21. CTTGGCTC  -0.146
22. AAGCCCTA  -0.124
23. ATAGAGCG  -0.117
24. CCCACAAC  -0.108
25. CAAGGTGA  -0.103
26. CCCCAAAC  -0.101
27. ACAGGTAC  -0.0953
28. ACATCGGG  -0.0939
29. CACGCGCG  -0.0876
30. CGAATAGA  -0.0851
31. CGAATCGC  -0.0798
32. CCGGAATC  -0.0781
33. TACTGGCA  -0.0764
34. GACACACC  -0.0728
35. GGATCTAA  -0.0711
36. ACGATCTA  -0.0695
37. CGTATAGC  -0.0573
38. CTATTGAG  -0.0501
39. AGCACTCC  -0.0492
40. CCCGGTTC  -0.0468
41. ATAAAAGG  -0.0365
42. GATCTCCA  -0.0356
43. ACCTTCCG  -0.032
44. CGACGGTA  -0.0307
45. AGTCTGTC  -0.0266
46. AACCCTAG  -0.0236
47. CGATTGGC  -0.0233
48. AGTGAAGC  -0.0225
49. ACTCTTCC  -0.0223
50. GGGGAATA  -0.0146
51. AGCACAAG  -0.0143
52. GCTAGTAA  -0.014
53. CTTCCATC  -0.00237
54. CTACAAAA  0.00298
55. CACCTATA  0.0106
56. CTACATAA  0.0125
57. CGTTCTTA  0.0158
58. GCATAGCA  0.0192
59. CTGTAGGA  0.0305
60. TAGGAGGA  0.0316
61. GTACAAAC  0.0352
62. AGCGGCAT  0.0383
63. CACTTTTA  0.0413
64. GAACTTCA  0.0447
65. AATGTGAC  0.0448
66. AATCTTCG  0.0477
67. ACCTCGGA  0.0486
68. TGCTATAA  0.0493
69. ATACAATC  0.0522
70. AGGTCAGC  0.0524
71. ATCTTCTC  0.0573
72. ATACATAC  0.0684
73. CCAATCAA  0.075
74. ATAATGAG  0.0777
75. GATCTTCA  0.0894
76. ACCTAGCA  0.0895
77. ATTCAGAC  0.0909
78. CTACAAAG  0.0965
79. AAACTTCG  0.0988
80. GAGAACTA  0.101
81. TTCTAGAA  0.102
82. AAATTGAC  0.108
83. ACTCAGAA  0.11
84. ACGGAATC  0.113
85. ACTTTAAT  0.114
86. AAATTGAA  0.127
87. AAGCAAAA  0.13
88. AATCTTCT  0.132
89. CTTAATAC  0.136
90. ACAATAAA  0.14
91. GTTTTCAA  0.146
92. AATGTGAT  0.15
93. CTACAAAC  0.152
94. ACTACTAC  0.153
95. AAATAAGA  0.16
96. TGCTACAA  0.161
97. CTACAATA  0.164
98. ATAAAAAA  0.164
99. ATTAATCG  0.166
100. AAGATTTC  0.169
101. GATTGCAA  0.171
102. ACTACTAA  0.173
103. AGTAATAA  0.18
104. ATAATAAG  0.18
105. CTTAATAA  0.182
106. CAACGATA  0.187
107. ATAATACC  0.187
108. ATAATACG  0.187
109. ATATTGAA  0.189
110. AAATTGTC  0.192
111. ATAAAAAT  0.193
112. GTAATAAA  0.198
113. ACTAATAG  0.2
114. ATAATGAT  0.203
115. CAGTTTGA  0.206
116. ATAAATAC  0.211
117. AAACGATA  0.213
118. GCATCACA  0.215
119. CTAATAAC  0.216
120. AAATTGTA  0.22
121. CGAAAATC  0.222
122. ATAATAGA  0.223
123. ATTACTAA  0.225
124. ATAAAATC  0.226
125. ACATACAT  0.226
126. ACTAATAC  0.228
127. TTACCAAA  0.235
128. GCGGAAGA  0.236
129. TATTGCAA  0.246
130. CGGGAATA  0.246
131. ACAATAAC  0.246
132. ATACAAAT  0.252
133. ATAAATAG  0.254
134. TATTTGAA  0.255
135. ATATTGAG  0.259
136. ATTAATCA  0.26
137. TTAAATAA  0.264
138. TTACAAAA  0.268
139. GTAAAATA  0.269
140. TACCGGAA  0.27
141. GTTAATCA  0.277
142. CTAATAAA  0.28
143. TAACGATA  0.292
144. AAACTTCA  0.293
145. GCGGAATA  0.293
146. ATACAAAG  0.298
147. ATTAATAA  0.302
148. ATAATACA  0.305
149. ATAATAAT  0.305
150. ATACAAAC  0.306
151. ATTAATAC  0.306
152. ATACATAA  0.309
153. ATACAAAA  0.311
154. AATGTGAA  0.313
155. ATAAAAAG  0.316
156. AAATTGTT  0.317
157. AATCTTCA  0.318
158. ACTACTAT  0.328
159. GTTAATAA  0.329
160. ATACAATA  0.332
161. AAATTGAT  0.336
162. ACAATAAT  0.341
163. ATAAAATA  0.344
164. ACGGAATA  0.351
165. ATAATAAA  0.366
166. ATTAATAG  0.373
167. ATAAATAA  0.38
168. TTAATAAA  0.381
169. ATATTGAT  0.39
170. ATAAATAT  0.396
171. AATCTTCC  0.411
172. CCGGAATA  0.412
